Hits are enriched below; roughly 2.5% of the tested compounds scored in any of these assays.
RAD52 anneal inh – blocks human RAD52 DNA annealing. P43351. recombinant RAD52 DNA annealing, FRET fluorescence. inhibition, % at 18.7 µM. 360,000 compounds, 0.46% hits;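 active means every replicate showing at least 50% inhibition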
Ecoli rRNA inh – selective bacterial rRNA inhibition in E. coli. E. coli WT GFP vs humanized-ribosome RFP mutants, fluorescence, 24 h; stronger effect = lower value; DMSO median 0, no signal -100. GFP signal change (wild-type ribosome), % (concentration not given with the values). 350,000 compounds, 1.6% hits;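 active means significant combined selectivity score with lowered wild-type GFP, culture density cut under 30%, mutant RFP and density less affected; inactive means any of these conditions unmet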
CASP6 VEID inh – inhibitors of human caspase-6; P55212; purified caspase-6, Z-VEID-R110 cleavage fluorescence; inhibition, % at 12.5 µM; 350,000 compounds, 0.53% hits; AID 686996;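 active means mean inhibition across replicates at least about 35%, with every replicate also reaching that limit, limit read from the data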;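 further: 0% = median of neutral control wells and 100% = no fluorescence left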
Target sequence (P55212 24-179 limits assumed): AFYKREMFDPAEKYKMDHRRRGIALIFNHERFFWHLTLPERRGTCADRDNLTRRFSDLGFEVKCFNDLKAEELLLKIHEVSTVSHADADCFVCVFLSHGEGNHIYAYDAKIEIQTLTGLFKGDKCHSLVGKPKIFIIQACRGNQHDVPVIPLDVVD
Target sequence (P55212 194-293 limits assumed): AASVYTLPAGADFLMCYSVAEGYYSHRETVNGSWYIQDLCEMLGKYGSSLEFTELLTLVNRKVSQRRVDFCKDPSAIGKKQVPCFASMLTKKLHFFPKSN
AF4-AF9 inh – blocks AF4 peptide binding to human AF9; AlphaScreen, biotin-AF4 peptide binding to FLAG-AF9; inhibition, % at 10 µM; 350,000 compounds, 0.47% hits; AID 651704;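 active means every replicate reaching a set inhibition limit, whatever the replicate mean, cut at about 25% in these data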;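 further: 0% = plate neutral control median and 100% = total signal loss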
NSD2 HMT inh – blocks human histone methyltransferase NSD2. O96028. NSD2 peptide methylation, AlphaScreen, 120 min. inhibition, % at 12.5 µM. 310,000 compounds, 0.54% hits. AID 743445; in the data active means inhibition above about 50%
* marks the source's active call; other numbers are inactive results; x = no result given.

SMILES	RAD52 anneal inh	Ecoli rRNA inh	CASP6 VEID inh	AF4-AF9 inh	NSD2 HMT inh
COC(=O)Cc1[nH]n(-c2nc3ccccc3s2)c(=O)c1C(C)=Nc1ccc(C)cc1	-23	-26*	3	-1	0
Cc1ccc(N2NC(=O)/C(=C/c3ccc(-c4ccc(Cl)c(C(=O)O)c4)o3)C2=O)cc1C	-8	9	3	7	x
COc1ccc(C)cc1NC(=O)c1cc(S(=O)(=O)N2CCC3(CC2)OCCO3)ccc1F	-18	-6	3	3	7
O=C(CSC1=NNC(c2ccccn2)S1)Nc1cccc(Cl)c1 (centres undefined)	5	-3	-4	-3	-3
O=C(C[C@@H]1C[C@@H]2c3cc(NC(=O)NC4CCCC4)ccc3O[C@@H]2[C@H](CO)O1)NCc1ccc(Cl)cc1	x	2	x	x	x
CCOC(=O)CCCCC(=O)c1[nH]c(=O)[nH]c1CSCCO	3	4	-5	77*	4
Cc1cc2oc(=O)cc(-c3ccccc3)c2c(C)c1-c1ccc(CO)cc1	-15	-31	-2	5	x
Cc1cccc(-c2ccc([C@H]3[C@H](CO)N4CCCCN(S(=O)(=O)c5ccccc5C)C[C@@H]34)cc2)c1	-48	-39*	0	2	x
CN(C)/C=N/c1nc2ccc3c(c2s1)CCCC3	-15	-26*	x	-21	x
CCOC(=O)c1c(C)oc2c1c(C=NCc1ccccn1)c(O)c1ccccc12	-2	11	60*	13	x
Cc1ccccc1OCCNc1cc(N2CC(C)NC(C)C2)ccc1[N+](=O)[O-] (centres undefined)	40	-41	1	38*	x
COc1ccc(C2=Nn3c(nnc3-c3ccccc3F)SC2)cc1OC1CCOC1 (centres undefined)	-20	1	-2	6	x
COc1ccc2[nH]c3c(NCCCOC(C)C)ncnc3c2c1	15	-6	12	3	4
O=C1NC[C@H](CCCCN2C[C@H](Cc3ccccc3)N(CCc3ccc(O)cc3)C(=O)C2=O)N(CC2CCCCC2)C1=O	-28	-30*	5	1	x
CN(C)CC(=O)N1CCCCN2[C@@H](CO)[C@@H](c3ccc(-c4ccccc4)cc3)[C@@H]2C1	23	5	2	7	x
N#Cc1c(-c2ccccc2)cc(-c2ccc3c(c2)OCO3)[nH]c1=O	-8	x	1	-1	-3
O=C(Nc1ccc(Cl)cc1)Nc1ccc(-c2cnco2)cc1	-15	-22*	0	1	-4
O=C(N[C@@H](Cc1cccnc1)C(=O)N1CCC[C@H]1C(=O)NCCc1ccccc1Cl)c1cccs1	-15	-17*	-1	x	x
C[C@H]1CCCCO[C@H](CN(C)S(=O)(=O)c2ccccc2)[C@@H](C)CN([C@@H](C)CO)C(=O)c2cc(NC(=O)NC3CCCCC3)ccc2O1	-24	1	3	1	x
COc1ccc(Nc2nc3ccc(OC)cc3s2)cc1	4	-26*	4	8	11
CNC1=C(N(C(C)=O)c2ccc(Br)cc2)C(=O)c2ccccc2C1=O	x	x	x	x	100*
COC(=O)c1c(C(=O)OC)c(-c2ccc(Cl)c(Cl)c2)n2c1CCC2	-4	-29*	3	9	5
O=C(NCC[C@H]1CC[C@H](NC(=O)c2cccnc2)[C@H](CO)O1)Nc1ccc(F)cc1	50*	4	0	22	x
CSc1nc(N)nc(SCC(=O)C(C)(C)C)c1C#N	x	x	x	x	-1
O=C(O)CSCC(=O)Nc1ccc(-c2nc3ccccc3s2)cc1	-23	-18	25	-6	1
SMILES	RAD52 anneal inh	Ecoli rRNA inh	CASP6 VEID inh	AF4-AF9 inh	NSD2 HMT inh
COc1ccc(NC(=O)Nc2cccc3c2O[C@H](CN(C)S(=O)(=O)c2ccc(OC)cc2)[C@H](C)CN([C@H](C)CO)C3=O)cc1	15	-7	-5	3	x
CCn1c(CNC(=O)c2cccs2)n[nH]c1=S	-15	7	1	25*	x
CO[C@H]1CN(C)C(=O)c2cc(NC(=O)CC(F)(F)F)ccc2OC[C@@H](C)N(C(=O)C2CC2)C[C@H]1C	-62	1	-1	-1	x
COc1ccc(Nc2n[nH]c(N)c2C(N)=O)cc1	-4	7	2	29*	0
O=C1C2C3C=CC(C3)C2C(=O)N1/N=C/c1ccc(-c2ccccc2[N+](=O)[O-])o1 (centres undefined)	x	x	x	x	3
COc1ccc(/C=N/Nc2cc(C)nc(N3CCOCC3)n2)cc1OC	-6	-6	0	5	1
CC(C)Cn1c(SCC(=O)N2CCN(S(=O)(=O)c3ccccc3)CC2)nc2ccccc21	6	-32*	4	x	1
C[C@@H]1CN([C@@H](C)CO)C(=O)c2cc(C#CCN(C)C)cnc2O[C@@H]1CN(C)C(=O)c1ccc2c(c1)OCO2	0	4	-3	-4	x
